FXIa inh mix – FXIa protease inhibitors in compound pools, primary screen, biochemical, 10-compound mixtures; Coagulation factor XI (Homo sapiens), P03951; purified FXIa, fluorogenic substrate, pooled mixtures; inhibition, % at 5 µM; hit rate 0.19% among 62,000; AID 680, 2007;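 further: each value is inhibition by a whole ten-compound pool holding the compound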
Target sequence (P03951 19-387 limits assumed): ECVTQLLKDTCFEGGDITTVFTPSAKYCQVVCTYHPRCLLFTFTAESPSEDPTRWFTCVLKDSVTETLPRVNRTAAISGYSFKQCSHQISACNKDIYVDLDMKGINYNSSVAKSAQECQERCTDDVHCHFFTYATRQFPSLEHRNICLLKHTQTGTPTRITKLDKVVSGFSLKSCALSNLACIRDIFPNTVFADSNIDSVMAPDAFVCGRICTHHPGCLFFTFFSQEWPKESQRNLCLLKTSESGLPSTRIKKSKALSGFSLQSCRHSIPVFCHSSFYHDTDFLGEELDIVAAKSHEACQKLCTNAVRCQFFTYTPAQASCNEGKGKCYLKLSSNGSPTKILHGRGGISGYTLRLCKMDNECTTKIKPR
Target sequence (P03951 388-625 limits assumed): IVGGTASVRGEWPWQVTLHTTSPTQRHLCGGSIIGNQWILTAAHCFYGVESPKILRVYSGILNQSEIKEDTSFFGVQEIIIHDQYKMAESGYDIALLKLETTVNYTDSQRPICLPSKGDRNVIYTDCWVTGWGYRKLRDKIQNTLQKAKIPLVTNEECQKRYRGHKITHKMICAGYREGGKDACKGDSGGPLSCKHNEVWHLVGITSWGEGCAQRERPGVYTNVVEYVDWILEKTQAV
D1 allo mod – D1 CRE-luciferase signal change, two-sided – cell-based, HEK293 D1, dopamine EC30, D1 allosteric modulator project, primary screen; D(1A) dopamine receptor (Homo sapiens), P21728; dopamine EC30 potentiation; actives deviate in either direction; B-score at 10 µM; hit rate 5.9% among 58,000; AID 641, 2007;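 active means luminescence count or its row- and column-corrected plate score outside the 99.7% band of the plate's sample wells, on either side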
M1 antagonist – antagonists of rat M1 muscarinic receptor | hit rate 3.4% among 64,000 | Muscarinic acetylcholine receptor M1 (Rattus norvegicus), P08482 | CHO-M1 cells, Fluo-4 calcium, ACh EC80 antagonist mode; stronger effect = lower value | B-score at 10 µM | AID 628, 2007;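 active means calcium fluorescence response, raw or row-and-column corrected B-score, differing from the plate sample mean either way at a set confidence level, mostly lower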
FXIIa inh mix – human factor XIIa inhibitors, primary screen, biochemical, pooled compound mixtures, fluorogenic substrate | Coagulation factor XII (Homo sapiens), P00748 | purified FXIIa | inhibition, % at 5 µM | hit rate 0.2% among 62,000
M1 ag – M1 muscarinic receptor agonists, primary screen, CHO-M1 cells, Fluo-4 calcium, agonist mode | Muscarinic acetylcholine receptor M1 | Fluo-4 calcium fluorescence; stronger effect = higher value | B-score at 10 µM | hit rate 3% among 64,000;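 active means fluorescence rise, raw or as B-score row- and column-corrected plate score, outside the 99.7% band of its plate's samples, either direction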
DAT uptake mod – changed hDAT dopamine uptake under cocaine IC80, either direction, primary screen, cocaine antagonist project, cell-based, LLC-PK1 hDAT, [14C]-dopamine uptake, MLSMR; Sodium-dependent dopamine transporter (Homo sapiens), Q01959; LLC-PK1 hDAT cells, [14C]-dopamine uptake with cocaine IC80; actives deviate in either direction; B-score at 10 µM; hit rate 1.3% among 110,000; AID 449768, 2010;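 active means Z score or B-score, a plate-position-corrected score, falls beyond the plate's 99.7% confidence bounds, in either direction; inactive means both scores lie inside the 99.7% bounds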
M1 agonist conf – rat M1 muscarinic receptor agonists, confirmation, CHO-M1 cells, Fluo-4 calcium, duplicate retest | shares compounds with M1 ag | Fluo-4 calcium fluorescence, agonist mode; actives lie on both sides | fluorescence change (max-min) at 10 µM | hit rate 19% among 1,700 | AID 1488, 2009;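 active means fluorescence change differs from the solvent-only DMSO control mean at a set confidence level in both duplicate runs; inconclusive means differs from solvent-only control mean in just one of two runs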;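 further: an EC20 dose of acetylcholine follows compound addition during the same imaging run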
M4 agonist ctr – agonist activity at rat M4 receptor, confirmation, counter-screen for M1 allosteric modulator project, cell-based, agonist mode; shares compounds with M1 ag; CHO M4/Gqi5 cells, Fluo-4 calcium fluorescence; actives lie on both sides; fluorescence change (max-min) at 10 µM; hit rate 9% among 1,700;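 active means fluorescence change differing from the plate's solvent-only control wells at 99.7% confidence in both duplicates, whether higher or lower; inconclusive means differs from solvent controls in only one of two duplicates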
Each line names hits and unclear results; the compound was inactive in the other large screens (follow-up assays come after a bar, where shown); ! = not active in a repeat. The list is not random: actives were taken first. Their share in the collection is about 7.4%. Unless noted, no stated cut-off is given here; in the data, active means inhibition above about 20% (passing the limit was not always enough); inactive means the rest.

COc1ccccc1C1NC(=O)NC(C)=C1C(=O)Nc1cccc(C)c1C (configuration not stated)	none
CCN(CC)c1ccc2c(C)c(-c3ccc(N)cc3)c(=O)oc2c1	none (no result: DAT uptake mod)
CCN(CC)c1ccc(NC(=O)CN2CCN(S(=O)(=O)c3cc(Cl)ccc3OC)CC2)cc1	none (no result: FXIa inh mix, D1 allo mod, M1 antagonist, FXIIa inh mix, M1 ag)
N#CCCn1ccc(NC(=O)c2ccc(Cl)cc2)n1	none
COc1cc2c(=O)nc3n(c2cc1OC)C(c1ccccc1)N=C(N)N3 (configuration not stated)	M1 ag 2.4 | M1 agonist conf inactive | M4 agonist ctr inactive
CN1CCc2cccc3c2[C@@H]1Cc1ccc(O)c(O)c1-3	none (no result: FXIa inh mix, D1 allo mod, M1 antagonist, FXIIa inh mix, M1 ag)
Cc1cccc(OCCCC(=O)Nc2ccc(N3CCOCC3)cc2)c1	none
COC(=O)c1ccccc1NC(=O)Cn1cnc2cc(C)c(C)cc21	M1 ag -2.8 | M1 agonist conf inactive | M4 agonist ctr inactive
CC(C)c1nc(SCC(=O)N2CCOCC2)c2c(=O)n(C)c(=O)n(C)c2n1	M1 ag 8.34 | M1 agonist conf inactive | M4 agonist ctr inactive
COc1cc(NS(=O)(=O)c2ccc(C)cc2C)cc(OC)c1OC	M1 ag 4.1 | M1 agonist conf inconclusive | M4 agonist ctr inactive
COC(=O)C1=C(C)Nc2ncnn2C1c1ccc(C)o1 (configuration not stated)	M1 ag 8.3 | M1 agonist conf inactive | M4 agonist ctr inactive
O=C(CN1CCCCC1)N1c2ccccc2CCc2ccccc21	none (no result: FXIa inh mix, D1 allo mod, M1 antagonist, FXIIa inh mix, M1 ag)
Nn1c(SCC(=O)Nc2ccc3c(c2)OCCO3)nnc1-c1ccccn1	none (no result: D1 allo mod, DAT uptake mod)
O=C(Cc1cccs1)N1CCN(c2nc(-c3ccc(Cl)cc3)cs2)CC1	M1 ag 3.5 | M1 agonist conf -28 | M4 agonist ctr inactive
CCOC(=O)c1[nH]c2ccc(OC)cc2c1NC(C)=O	none (no result: FXIa inh mix, FXIIa inh mix)
C/C=C(\C)C(=O)NCCN1C2=NC[C@@H](Cc3ccccc3)N2C[C@@H]1Cc1ccc(OC)cc1	none (no result: FXIa inh mix, D1 allo mod, M1 antagonist, FXIIa inh mix, M1 ag)
CCc1nnc(NC(=O)CCC(=O)N2CCN(CCOc3ccc(C)cc3)CC2)s1	M1 ag 5.1 (no result: D1 allo mod) | M1 agonist conf inactive | M4 agonist ctr inactive
COc1cc(OC)cc(-c2nnc(SCc3c(F)cccc3Cl)o2)c1	M1 ag -2.8 | M1 agonist conf inconclusive | M4 agonist ctr inactive
Cc1nc(CN2CCN(C(=O)c3ccc(Br)cc3)CC2)cs1	none
CCc1nc(NCc2ccccn2)c2oc3ccccc3c2n1	M1 ag 4.2 (no result: D1 allo mod) | M1 agonist conf -24 | M4 agonist ctr inconclusive
N#CCOc1nc(N2CCCC2)nc(N2CCCC2)n1	none (no result: FXIa inh mix, D1 allo mod, M1 antagonist, FXIIa inh mix, M1 ag)
O=C(CCS(=O)(=O)c1ccccc1)NC12CC3CC(CC(C3)C1)C2	none (no result: FXIa inh mix, D1 allo mod, M1 antagonist, FXIIa inh mix, M1 ag)
Cc1cnc(-c2nnc(N(C)C(=O)C3CCCO3)s2)cn1 (configuration not stated)	M1 ag -1.7 | M1 agonist conf inactive | M4 agonist ctr inactive
O=c1[nH]cnc2c1C1(CCCC1)Cc1ccccc1-2	none
O=C(c1ccco1)N1CCN(C(=O)C2CCN(S(=O)(=O)c3cnc[nH]3)CC2)CC1	none
CCCCCn1c(=O)[nH]c2cc(C(=O)NCCN(CC)CC)ccc2c1=O	M1 ag -2.1 | M1 agonist conf -36 | M4 agonist ctr inactive
Cc1cccc(-c2c3c(=O)n(C)c(=O)n(C)c3cn2C(C)(C)C)c1	none
Cc1ccc(Cn2nnc3c(=O)[nH]c(C4CCCN(S(=O)(=O)c5ccccc5)C4)nc32)cc1 (configuration not stated)	none (no result: FXIa inh mix, D1 allo mod, M1 antagonist, FXIIa inh mix, M1 ag)
O=S(=O)(c1ccc(F)c(Cl)c1)N1CCCC1	none
N#Cc1c(-c2ccccc2)nc(-c2ccccc2)nc1N1CCOCC1	none (no result: FXIa inh mix, D1 allo mod, M1 antagonist, FXIIa inh mix, M1 ag)
CCN(CC)C(=O)CSc1nnc(-c2cccnc2)n1CCc1ccccc1	M1 ag 8.3 | M1 agonist conf inactive | M4 agonist ctr inactive
CCCc1nc(SCc2cccnc2)c2c(=O)n(C)c(=O)n(C)c2n1	M1 antagonist -1.02, M1 ag 2.58 (no result: D1 allo mod) | M1 agonist conf -24.7 | M4 agonist ctr -81.1
CN(C)C=Nc1c(Br)cc(Br)c2nonc12	M1 ag 61.5 | M1 agonist conf 278 | M4 agonist ctr 617
CCOC(=O)N1CCN(C(=O)c2ccc3nc(SCc4ccc(F)cc4)n(C)c3c2)CC1	M1 antagonist -2.8, M1 ag 4 (no result: D1 allo mod) | M1 agonist conf inconclusive | M4 agonist ctr inactive
Cc1cc(NC(=O)CSc2nnc(-c3ccoc3C)o2)no1	M1 ag -3.7, DAT uptake mod 2.6 | M1 agonist conf inconclusive | M4 agonist ctr inactive
Cc1nnc(NC(=O)C2C3C=CC(O3)C2C(=O)O)s1 (configuration not stated)	M1 ag 3.4 | M1 agonist conf inconclusive | M4 agonist ctr inactive
O=C(Cn1c(C(=O)NCCCN2CCOCC2)cc2sccc21)c1ccccc1	none (no result: D1 allo mod)
CC(=O)c1ccc(NC(=O)CCn2c(=O)oc3ccccc32)cc1	none
COC(=O)/C=c1\sc2n(c1=O)C(C)=CC(C)(C)N=2	M1 ag 5.62 (no result: D1 allo mod) | M1 agonist conf inactive | M4 agonist ctr inactive
COc1ccc(N2C(=O)C3CCCN3C2c2ccc(C)o2)cc1Cl (configuration not stated)	none
c1ccc(CNc2ncnc3c2oc2ccccc23)nc1	none (no result: FXIa inh mix, D1 allo mod, M1 antagonist, FXIIa inh mix, M1 ag)
O=C(c1cc2ccccc2oc1=O)N(Cc1ccc2c(c1)OCO2)Cc1ccco1	M1 ag 5 (no result: D1 allo mod) | M1 agonist conf inactive | M4 agonist ctr inconclusive
COCCN1C(=O)C(CC(=O)Nc2ccc(C(C)=O)cc2)SC1=Nc1ccccc1 (configuration not stated)	M1 ag 3.9 | M1 agonist conf inconclusive | M4 agonist ctr inactive
CC1CC(C)CN(C(=O)CSCC(=O)Nc2nc(-c3cccs3)cs2)C1 (configuration not stated)	none (no result: D1 allo mod, DAT uptake mod)
CCN(CC)S(=O)(=O)c1ccc(C(=O)N2CCN=C2SC)cc1	M1 ag 16 | M1 agonist conf inconclusive | M4 agonist ctr inactive
CCc1ccc(S(=O)(=O)NCc2cn3c(C)csc3n2)s1	M1 ag -3.11 | M1 agonist conf inactive | M4 agonist ctr inactive
Cc1ccc(C)c(N2CCN(C(=O)COc3cc(=O)n(C)c4ccccc34)CC2)c1	M1 ag 5.5 | M1 agonist conf inactive | M4 agonist ctr inactive

High-throughput results as filed in PubChem.
